High-throughput results from PubChem.
ALOX15B inhib: inhibitors of human 15-lipoxygenase 2 (ALOX15B) | purified 15hLO-2, xylenol orange hydroperoxide absorbance | Potency, µM (top dose mostly 57.1 µM), actives largely listed as inhibitors | O15296 | 0.56% of 110,000 active; further: nearly all actives have a fitted effect of over 60% in size
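Purified human 15hLO-2 (50 nM) preincubated 15 min with compound, then 45 uM arachidonic acid for 90 min at RT in 25 mM Hepes pH 7.5, 0.01% Triton X-100. Hydroperoxide detected by Fe-xylenol orange; 573/405 nm absorbance ratio.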
IMPase Li cell: membrane-permeable IMPase blocker, potentiated with lithium. CHO-M1 cells, IP1 TR-FRET (IP-One), carbachol + lithium. Potency, µM (titrated, usually from 59.4 µM), actives largely listed as inhibitors. 0.35% of 210,000 active. AID 1457;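 further: IP1 builds up when IMPase is blocked and the TR-FRET signal falls; nearly all actives have a fitted effect of over 50% in size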
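Steps: plate 2000 CHO-M1 cells per well and culture 16–30 h; add compound and lithium; incubate 30 min, 37C; add d2-IP1 tracer and Eu cryptate anti-IP1 antibody in lysis buffer; read after 10 min at room temperature.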
IMPase cell inh: IMPase inhibition in cells; CHO-M1 cells, IP1 accumulation, HTRF TR-FRET ratio; inhibition (IP1 accumulation), % at 46.1 µM; AID 901; 120,000 tested, under 10 active; P97697; active means well fitted curve in the direction sought with a large enough effect in the signal ratio, not every such curve was filed as active; inconclusive means small, poorly fitted or top-dose-only effect, or a change in a side signal; inactive means no such curve, though single readings can be large or run the other way; the % refers to the signal ratio;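 further: cells stimulated with carbachol in lithium chloride buffer; higher means more IMPase inhibition seen as more IP1 and lower FRET ratio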
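Elevated IP1 in lysates lowers TR-FRET signal (665/620 ratio and 620 channel reported). Cells were CHO-M1, given carbachol (50 uM as added) plus 50mM LiCl, pH 7.4, 30 min, 37C; compounds titrated up to 46 uM; AC50 by Hill equation.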
PNC assembly inh: perinucleolar compartment assembly inhibition | PC3M PTB-GFP, PNC prevalence imaging, 16 h; hits give low values | activity change (PNC), negative = inhibition, % at 10 µM | AID 2417 | 3.1% of 140,000 active;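 active means readout at or below -70, meaning at least 70% loss of cells showing the perinucleolar compartment, a nuclear body marking cancer cells; inconclusive means readout between -30 and a set limit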
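Compounds are pinned in duplicate onto adhered PC3M cells stably expressing GFP-tagged PTB and incubated 16 h at 37 C. Cells are then fixed, nuclei stained with Hoechst, and PNC-positive cells counted.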
12-hLO inh: blocks human 12-lipoxygenase activity; Potency, µM (top dose mostly 57.1 µM), usual class: inhibitors; purified 12-hLO, xylenol orange hydroperoxide absorbance; P18054; 0.12% of 150,000 active; further: nearly all actives have a fitted effect of over 55% in size
Target sequence (P18054 whole entry, looked up): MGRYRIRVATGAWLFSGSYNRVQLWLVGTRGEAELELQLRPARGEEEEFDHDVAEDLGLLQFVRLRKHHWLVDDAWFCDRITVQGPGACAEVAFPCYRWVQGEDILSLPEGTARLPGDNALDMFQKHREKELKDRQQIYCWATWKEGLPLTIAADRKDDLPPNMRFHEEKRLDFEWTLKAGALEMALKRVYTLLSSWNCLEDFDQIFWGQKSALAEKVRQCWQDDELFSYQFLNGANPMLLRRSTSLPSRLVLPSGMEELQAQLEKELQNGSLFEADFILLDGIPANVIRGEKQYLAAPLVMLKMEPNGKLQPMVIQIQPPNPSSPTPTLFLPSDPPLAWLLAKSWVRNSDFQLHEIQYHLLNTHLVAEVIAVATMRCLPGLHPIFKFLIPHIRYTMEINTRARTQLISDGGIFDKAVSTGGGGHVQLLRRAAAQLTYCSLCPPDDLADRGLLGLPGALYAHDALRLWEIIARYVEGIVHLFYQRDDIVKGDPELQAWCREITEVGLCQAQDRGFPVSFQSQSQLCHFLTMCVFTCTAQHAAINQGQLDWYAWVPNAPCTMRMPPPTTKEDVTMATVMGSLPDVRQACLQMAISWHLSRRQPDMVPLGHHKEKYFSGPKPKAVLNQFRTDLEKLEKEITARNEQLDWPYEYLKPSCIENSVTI
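Hydroperoxide formation by human 12-lipoxygenase from 40 uM arachidonic acid was followed colorimetrically via ferric-xylenol orange complex, using the 573/405 nm absorbance ratio. Enzyme concentration was 150 nM, with 30 min reaction at room temperature.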
HPGD block: HPGD (human) dehydrogenase inhibition | P15428 | purified HPGD, NADH fluorescence kinetic, PGE2 substrate | Potency, µM, actives largely listed as inhibitors | 4.3% of 150,000 active; active means well fitted inhibition curve with a large enough effect, not every such curve was filed as active; inconclusive means small, poorly fitted or top-dose-only effect, or another doubt; inactive means no such curve, though single readings can be large or run the other way
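NADH formation kinetics: reaction with 30 uM PGE2 and 1 mM NAD+ (final), 20 nM enzyme, Tris-HCl pH 8 with Tween 20, after 15 min compound preincubation at room temperature. Fluorescence change, last versus first of five reads.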
Of the large screens only hits and unclear results are named; the others gave an inactive call. Compounds with a hit are over-represented: about 5.3% of the library has one in this group of screens. Unless noted, the call rests on the fitted dose curve; in most records, active means well fitted curve in the direction sought with a large enough effect; inconclusive means small, poorly fitted or top-dose-only effect, or another doubt; inactive means no such curve, though single readings can be large; an effect the other way counts as inactive or inconclusive.

Nn1c(SC/C=C/c2ccccc2)nnc1-c1ccncc1	IMPase cell inh inconclusive
Cn1cc(SCC(=O)Nc2nc3ccccc3s2)c2ccccc21	PNC assembly inh -89
COc1cc(C(=O)Nc2ccc3c(c2)N(C(=O)CCN(C)C)c2ccccc2CC3)cc(OC)c1OC	none (no result: ALOX15B inhib, IMPase cell inh, PNC assembly inh, 12-hLO inh, HPGD block)
Cc1ccccc1C1CC(=O)Oc2cc(C)c(Br)c(C)c21 (configuration not stated)	none (no result: IMPase cell inh, PNC assembly inh)
N#Cc1cc(S(=O)(=O)c2ccc(F)cc2)c(N)[nH]c1=O	none (no result: ALOX15B inhib, IMPase cell inh, PNC assembly inh, 12-hLO inh, HPGD block)
COc1ccc(S(=O)(=O)N2CCC(C(=O)N3CCc4ccccc4C3)CC2)cc1C	IMPase cell inh inconclusive
COc1c(OC2OC(C(=O)O)C(O)C(O)C2O)cc(O)c2c(=O)cc(-c3ccccc3)oc12 (configuration not stated)	PNC assembly inh inconclusive, HPGD block inconclusive (no result: ALOX15B inhib, IMPase cell inh)
CCOC(=O)N1CCN(C(=O)c2ccc(CNS(=O)(=O)c3ccc(OC)cc3)cc2)CC1	none
Cc1ccc(C(=O)Nc2sc(C)c(-c3ccccc3)c2C(N)=O)cc1[N+](=O)[O-]	HPGD block 25µM
Nc1cc(C(=O)N2CCCC2)cc(C(=O)N2CCCC2)c1	PNC assembly inh inconclusive
O=C(NCCC(c1ccccc1)c1ccco1)c1cccs1 (configuration not stated)	none (no result: ALOX15B inhib, IMPase cell inh, PNC assembly inh, 12-hLO inh, HPGD block)
O=C(Nc1ccccc1C(=O)O)c1cccc(NC(=O)c2ccc(Br)o2)c1	none
COC(=O)C(C)n1cnc2c(nnn2Cc2ccc(Cl)cc2)c1=O (configuration not stated)	HPGD block 28µM
COc1ccccc1C(=O)Nc1ccc2nc(SCC(=O)N(C)C)sc2c1	PNC assembly inh -113.8 (no result: ALOX15B inhib, IMPase cell inh)
O=C(N/N=C\C=C\c1ccco1)c1cc(-c2ccc3ccccc3c2)n[nH]1	HPGD block 32µM (no result: ALOX15B inhib)
CN(C)CCOc1nc(-c2ccccc2)nc2c1oc1ccccc12	PNC assembly inh inconclusive
CCOCC(=O)Nc1ccc(S(=O)(=O)N2CCOCC2)cc1	none
CC(C)Oc1cccc(C2CC(=O)Nc3cc4c(cc32)OCO4)c1 (configuration not stated)	none (no result: ALOX15B inhib, IMPase Li cell, PNC assembly inh, 12-hLO inh, HPGD block)
CC[C@H](c1ccc(O)cc1)[C@@H](CC)c1ccc(O)cc1	ALOX15B inhib 10µM (no result: PNC assembly inh)
CC(C)CNC(=O)c1ccc(NC(=O)c2ccccc2[N+](=O)[O-])cc1	PNC assembly inh -84, HPGD block inconclusive (no result: ALOX15B inhib, IMPase cell inh)
O=C(CNC(=O)c1ccco1)NCC(=O)OC(C(=O)c1ccccc1)c1ccc(Cl)cc1 (configuration not stated)	PNC assembly inh -100 (no result: ALOX15B inhib)
Cc1cc(C)c(C#N)c(SCc2nnc(-c3ccccc3)o2)n1	HPGD block 4µM (no result: ALOX15B inhib, IMPase cell inh)
Cc1c(-c2ccccc2)sc(N)c1C(=O)N1CCOCC1	ALOX15B inhib inconclusive, PNC assembly inh inconclusive, HPGD block 8.91µM
Cc1nn(-c2ccccc2)c(C)c1/C=N/n1c(-c2ccc(Cl)cc2)n[nH]c1=S	HPGD block inconclusive (no result: ALOX15B inhib)
CCCC(=O)Nc1sc2c(c1C(=O)Nc1ccccn1)CCCC2	none (no result: ALOX15B inhib, IMPase cell inh, PNC assembly inh, 12-hLO inh, HPGD block)
CN1/C(=C\C=Nc2cc(S(=O)(=O)N3CCOCC3)ccc2N2CCOCC2)C(C)(C)c2ccccc21	PNC assembly inh inconclusive (no result: ALOX15B inhib)
O/N=C/c1ccn(-c2ccc(Br)cc2)c1	none (no result: ALOX15B inhib, IMPase cell inh, PNC assembly inh, 12-hLO inh, HPGD block)
O=C1NC2(CCCCCC2)C(=O)N1Cc1ccc([N+](=O)[O-])cc1	PNC assembly inh inconclusive (no result: ALOX15B inhib)
C(#Cc1ccc(C#CCN2CCCC2)cc1)CN1CCCC1	PNC assembly inh -90
CCOc1cccc(-c2nnc3sc(C4CCCCC4)nn23)c1	PNC assembly inh inconclusive, HPGD block 32µM
COc1ccc(OCCn2cc(C(=O)c3ccco3)c3ccccc32)cc1	none (no result: ALOX15B inhib, IMPase Li cell, PNC assembly inh, 12-hLO inh, HPGD block)
CCOC(=O)CNS(=O)(=O)c1cc(-c2nn(C)c(=O)c3ccccc23)ccc1C	PNC assembly inh inconclusive, HPGD block 16µM
ICCc1ccccc1	12-hLO inh inconclusive, HPGD block 10µM (no result: IMPase cell inh, PNC assembly inh)
CCN(CC)S(=O)(=O)c1ccc(N2CCOCC2)c(NCC(=O)Nc2ccc(F)cc2)c1	none (no result: ALOX15B inhib, IMPase cell inh, PNC assembly inh, 12-hLO inh, HPGD block)
COc1ccccc1C(C)NCC(=O)Nc1ccccc1C(F)(F)F (configuration not stated)	PNC assembly inh -116, HPGD block inconclusive (no result: ALOX15B inhib, IMPase cell inh)
CC(C)CNC(=O)c1cccc(NC(=O)c2ccc(Cl)c([N+](=O)[O-])c2)c1	PNC assembly inh -89 (no result: ALOX15B inhib, IMPase cell inh)
COC(=O)c1sc(NC(=O)c2cccc([N+](=O)[O-])c2)c(C(N)=O)c1C	PNC assembly inh inconclusive, HPGD block 28µM (no result: ALOX15B inhib, IMPase cell inh)
CCNc1ncc2nc(-c3ccc(OC)cc3)c(=O)n(CCc3ccccc3)c2n1	IMPase Li cell 11.2µM (no result: IMPase cell inh, PNC assembly inh, 12-hLO inh, HPGD block)
COc1ccccc1N1CCN(C(=O)CCCn2c(=O)[nH]c3ccsc3c2=O)CC1	none
CC(=O)Nc1ccc2c(c1)ncn2-c1ccc(C)cc1	none (no result: ALOX15B inhib, IMPase cell inh, PNC assembly inh, 12-hLO inh, HPGD block)
CC(=O)NNC(=S)NC(=O)c1cccc([N+](=O)[O-])c1	HPGD block 28µM (no result: ALOX15B inhib, IMPase cell inh)
Cc1cccc(NC(c2ccc(O)cc2)c2ccc3ccc(C)nc3c2O)n1 (configuration not stated)	12-hLO inh inconclusive, HPGD block 18µM
Cc1nc(NCc2ccccc2)c2nc(-c3ccccc3)n(CCN3CCOCC3)c2n1	HPGD block inconclusive (no result: IMPase cell inh, PNC assembly inh)
O=c1[nH]c2ccc(Br)cc2c(-c2ccccc2)c1CN1CCOCC1	PNC assembly inh -90
O=C(CSc1ncn(-c2ccccc2)n1)Nc1nncs1	none (no result: ALOX15B inhib, IMPase cell inh, PNC assembly inh, 12-hLO inh, HPGD block)
COc1ccc(-c2nc3cnc(Oc4cccc(Cl)c4)nc3n(CCC#N)c2=O)cc1	IMPase Li cell 5.01µM (no result: IMPase cell inh, PNC assembly inh, 12-hLO inh, HPGD block)
